# Source: PMC7862700, “An all-to-all approach to the identification of sequence-specific readers for epigenetic DNA modifications on cytosine”
# Assays:
# Assay in all cases: DAPPL (digital affinity profiling via proximity ligation, sequencing); 10 mM Tris-HCl pH 7.5, 50 mM NaCl, 1 mM DTT, 4% glycerol, room temperature, 30 min; GST-TFs on glutathione beads, 16-mer random dsDNA library, 0.1% formaldehyde crosslink after washing; high values mean tight binding
# [1] = target: T1, FLI1 (Homo sapiens, UniProt Q01543 1-452); conditions: protein: recombinant; tags: N-terminal GST; dsDNA, one strand shown
# T1 sequence: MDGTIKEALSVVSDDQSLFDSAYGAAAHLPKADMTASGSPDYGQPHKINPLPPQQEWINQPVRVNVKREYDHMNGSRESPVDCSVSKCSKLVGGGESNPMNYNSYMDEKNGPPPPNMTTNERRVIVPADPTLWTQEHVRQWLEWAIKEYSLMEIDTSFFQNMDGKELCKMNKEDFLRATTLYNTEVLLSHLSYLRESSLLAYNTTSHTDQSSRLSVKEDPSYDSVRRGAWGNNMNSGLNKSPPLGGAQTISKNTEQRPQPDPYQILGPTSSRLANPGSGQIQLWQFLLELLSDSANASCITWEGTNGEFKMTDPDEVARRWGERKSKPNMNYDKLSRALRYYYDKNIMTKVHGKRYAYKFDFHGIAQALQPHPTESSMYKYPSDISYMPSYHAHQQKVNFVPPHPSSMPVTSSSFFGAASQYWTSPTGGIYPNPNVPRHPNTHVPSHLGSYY
# How it was run: (§1)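 Human transcription factors were made in yeast as GST fusions, captured on glutathione beads and barcoded with DNA. With a tag-only sample included, the pool was incubated with 200 nmole of a random double-stranded 16-mer DNA library in Tris/NaCl/DTT/glycerol buffer at room temperature for 30 min, then crosslinked with 0.1% formaldehyde after washing, ligated by proximity, amplified and sequenced. For binding signal, each hexamer's read frequency for a factor is divided by its frequency for the tag-only sample.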
# [2] = target: T2, ELK1 (Homo sapiens, UniProt P19419 1-428); conditions: protein: recombinant; tags: N-terminal GST; dsDNA, one strand shown
# T2 sequence: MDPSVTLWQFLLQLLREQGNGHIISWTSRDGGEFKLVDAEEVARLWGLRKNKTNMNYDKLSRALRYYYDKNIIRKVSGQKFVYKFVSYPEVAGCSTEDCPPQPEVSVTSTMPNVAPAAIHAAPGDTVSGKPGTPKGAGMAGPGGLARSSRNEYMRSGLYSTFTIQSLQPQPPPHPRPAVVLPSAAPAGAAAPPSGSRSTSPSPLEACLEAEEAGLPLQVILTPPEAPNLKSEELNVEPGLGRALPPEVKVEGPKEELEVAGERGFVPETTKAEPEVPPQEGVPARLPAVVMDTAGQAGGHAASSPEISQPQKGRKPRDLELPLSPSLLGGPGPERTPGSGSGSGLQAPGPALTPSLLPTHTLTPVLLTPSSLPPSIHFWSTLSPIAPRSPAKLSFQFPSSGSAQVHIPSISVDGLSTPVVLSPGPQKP
# How it was run: as §1
# [3] = target: T3, GABPA (Homo sapiens, UniProt Q06546 1-454); conditions: protein: recombinant; tags: N-terminal GST; dsDNA, one strand shown
# T3 sequence: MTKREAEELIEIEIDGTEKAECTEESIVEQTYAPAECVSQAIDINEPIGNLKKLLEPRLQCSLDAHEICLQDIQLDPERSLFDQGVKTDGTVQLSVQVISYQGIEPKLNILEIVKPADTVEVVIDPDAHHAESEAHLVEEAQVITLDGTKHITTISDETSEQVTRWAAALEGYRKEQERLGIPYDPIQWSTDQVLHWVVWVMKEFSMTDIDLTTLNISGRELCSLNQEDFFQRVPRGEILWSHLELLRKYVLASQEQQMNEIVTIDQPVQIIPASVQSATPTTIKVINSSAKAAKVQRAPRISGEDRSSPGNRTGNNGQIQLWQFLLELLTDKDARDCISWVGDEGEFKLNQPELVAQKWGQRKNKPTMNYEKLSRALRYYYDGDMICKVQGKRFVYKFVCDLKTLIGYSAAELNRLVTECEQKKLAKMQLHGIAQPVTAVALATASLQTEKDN
# How it was run: as §1
# [4] = target: T4, ERG (Homo sapiens, UniProt P11308 1-479); conditions: protein: recombinant; tags: N-terminal GST; dsDNA, one strand shown
# T4 sequence: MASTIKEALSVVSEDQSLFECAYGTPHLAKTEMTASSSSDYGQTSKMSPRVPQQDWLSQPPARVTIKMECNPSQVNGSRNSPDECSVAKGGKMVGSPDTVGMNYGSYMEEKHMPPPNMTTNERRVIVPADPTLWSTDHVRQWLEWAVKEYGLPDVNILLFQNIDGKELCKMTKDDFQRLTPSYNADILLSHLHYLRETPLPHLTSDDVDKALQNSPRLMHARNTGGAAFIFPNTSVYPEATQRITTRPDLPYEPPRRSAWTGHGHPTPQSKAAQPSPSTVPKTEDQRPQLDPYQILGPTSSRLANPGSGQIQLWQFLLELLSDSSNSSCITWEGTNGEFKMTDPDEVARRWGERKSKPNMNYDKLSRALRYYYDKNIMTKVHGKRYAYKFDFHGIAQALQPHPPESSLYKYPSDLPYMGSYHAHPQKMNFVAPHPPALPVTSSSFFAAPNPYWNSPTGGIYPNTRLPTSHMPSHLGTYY
# How it was run: as §1
# [5] = target: ELF1 (Homo sapiens, UniProt P32519 1-619); conditions: protein: recombinant; tags: N-terminal GST; dsDNA, one strand shown
# How it was run: as §1
# [6] = target: SPI1 (Homo sapiens, UniProt P17947 1-270); conditions: protein: recombinant; tags: N-terminal GST; dsDNA, one strand shown
# How it was run: as §1
# [7] = target: SPIB (Homo sapiens, UniProt Q01892 1-262); conditions: protein: recombinant; tags: N-terminal GST; dsDNA, one strand shown
# How it was run: as §1
# [8] = target: T5, ELK3 (Homo sapiens, UniProt P41970 1-407); conditions: protein: recombinant; tags: N-terminal GST; dsDNA, one strand shown
# T5 sequence: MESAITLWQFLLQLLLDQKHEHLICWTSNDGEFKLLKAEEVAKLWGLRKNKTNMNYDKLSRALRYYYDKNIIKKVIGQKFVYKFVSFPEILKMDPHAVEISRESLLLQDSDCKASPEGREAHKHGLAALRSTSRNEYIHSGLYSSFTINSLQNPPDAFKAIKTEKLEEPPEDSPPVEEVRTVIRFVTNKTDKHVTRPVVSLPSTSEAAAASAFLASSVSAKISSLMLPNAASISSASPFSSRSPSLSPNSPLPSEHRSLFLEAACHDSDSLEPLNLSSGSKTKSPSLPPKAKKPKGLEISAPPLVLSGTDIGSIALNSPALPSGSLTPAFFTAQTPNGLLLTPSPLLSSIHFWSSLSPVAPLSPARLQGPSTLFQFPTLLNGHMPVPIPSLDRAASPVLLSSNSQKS
# How it was run: as §1
# [9] = target: T6, FEV (Homo sapiens, UniProt Q99581 1-238); conditions: protein: recombinant; tags: N-terminal GST; dsDNA, one strand shown
# T6 sequence: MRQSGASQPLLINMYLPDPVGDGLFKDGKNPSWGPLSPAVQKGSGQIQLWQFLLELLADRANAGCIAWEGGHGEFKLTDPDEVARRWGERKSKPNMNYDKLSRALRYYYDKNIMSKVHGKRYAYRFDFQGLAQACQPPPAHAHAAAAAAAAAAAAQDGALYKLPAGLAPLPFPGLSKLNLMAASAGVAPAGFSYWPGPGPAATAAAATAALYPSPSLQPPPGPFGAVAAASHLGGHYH
# How it was run: as §1
# [10] = target: ETV5 (Homo sapiens, UniProt P41161 1-510); conditions: protein: recombinant; tags: N-terminal GST; dsDNA, one strand shown
# How it was run: as §1
# [11] = target: HSF1 (Homo sapiens, UniProt Q00613 1-529); conditions: protein: recombinant; tags: N-terminal GST; chain copies: 3; dsDNA, one strand shown
# How it was run: as §1
# [12] = target: T7, SPIC (Homo sapiens, UniProt Q8N5J4 1-248); conditions: protein: recombinant; tags: N-terminal GST; dsDNA, one strand shown
# T7 sequence: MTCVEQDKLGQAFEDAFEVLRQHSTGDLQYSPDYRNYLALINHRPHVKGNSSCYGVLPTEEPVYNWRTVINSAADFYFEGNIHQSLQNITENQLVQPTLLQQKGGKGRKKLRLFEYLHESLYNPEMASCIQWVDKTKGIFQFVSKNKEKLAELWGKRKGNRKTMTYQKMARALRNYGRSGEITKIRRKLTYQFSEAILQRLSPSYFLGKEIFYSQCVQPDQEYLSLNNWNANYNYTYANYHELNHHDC
# How it was run: as §1
# [13] = target: ELF4 (Homo sapiens, UniProt Q99607 1-663); conditions: protein: recombinant; tags: N-terminal GST; dsDNA, one strand shown
# How it was run: as §1
# [14] = target: T8, ELK4 (Homo sapiens, UniProt P28324-2 1-405); conditions: protein: recombinant; tags: N-terminal GST; dsDNA, one strand shown
# T8 sequence: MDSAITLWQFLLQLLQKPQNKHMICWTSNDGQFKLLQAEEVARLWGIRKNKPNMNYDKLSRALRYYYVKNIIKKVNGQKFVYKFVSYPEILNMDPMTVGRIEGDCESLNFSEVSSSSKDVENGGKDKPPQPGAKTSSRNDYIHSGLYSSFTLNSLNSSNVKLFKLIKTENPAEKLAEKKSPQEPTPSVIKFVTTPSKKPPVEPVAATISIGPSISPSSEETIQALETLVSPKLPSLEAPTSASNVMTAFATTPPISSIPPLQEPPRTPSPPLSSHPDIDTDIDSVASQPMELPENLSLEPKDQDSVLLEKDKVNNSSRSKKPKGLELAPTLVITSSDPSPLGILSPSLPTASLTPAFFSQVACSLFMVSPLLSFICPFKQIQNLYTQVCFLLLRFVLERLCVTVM
# How it was run: as §1
# [15] = target: T9, ETV2 (Homo sapiens, UniProt O00321 1-342); conditions: protein: recombinant; tags: N-terminal GST; dsDNA, one strand shown
# T9 sequence: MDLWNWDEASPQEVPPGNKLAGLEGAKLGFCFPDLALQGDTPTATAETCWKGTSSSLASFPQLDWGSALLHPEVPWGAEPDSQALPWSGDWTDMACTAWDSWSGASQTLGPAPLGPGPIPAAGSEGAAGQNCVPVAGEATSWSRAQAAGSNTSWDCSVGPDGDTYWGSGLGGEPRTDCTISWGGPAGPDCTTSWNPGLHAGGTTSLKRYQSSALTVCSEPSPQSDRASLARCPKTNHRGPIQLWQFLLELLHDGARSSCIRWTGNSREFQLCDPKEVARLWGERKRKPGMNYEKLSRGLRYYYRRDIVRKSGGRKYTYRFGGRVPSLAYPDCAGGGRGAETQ
# How it was run: as §1
# [16] = target: T10, ELF3 (Homo sapiens, UniProt P78545 1-371); conditions: protein: recombinant; tags: N-terminal GST; dsDNA, one strand shown
# T10 sequence: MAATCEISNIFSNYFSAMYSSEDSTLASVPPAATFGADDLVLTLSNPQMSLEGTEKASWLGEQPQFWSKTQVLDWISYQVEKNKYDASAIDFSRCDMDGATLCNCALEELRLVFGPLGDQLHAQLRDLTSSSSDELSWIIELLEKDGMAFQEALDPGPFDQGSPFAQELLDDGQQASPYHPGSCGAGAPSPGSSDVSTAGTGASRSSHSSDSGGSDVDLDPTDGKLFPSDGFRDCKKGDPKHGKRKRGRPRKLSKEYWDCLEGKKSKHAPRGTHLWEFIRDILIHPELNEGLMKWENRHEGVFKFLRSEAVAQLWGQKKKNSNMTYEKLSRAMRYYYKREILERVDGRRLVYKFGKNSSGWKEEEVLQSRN
# How it was run: as §1
# [17] = target: CRX (Homo sapiens, UniProt O43186 1-299); conditions: protein: recombinant; tags: N-terminal GST; dsDNA, one strand shown
# How it was run: as §1
# [18] = target: ETV1 (Homo sapiens, UniProt P50549 1-477); conditions: protein: recombinant; tags: N-terminal GST; dsDNA, one strand shown
# How it was run: as §1
# Chain of ELF4 (Q99607 whole entry): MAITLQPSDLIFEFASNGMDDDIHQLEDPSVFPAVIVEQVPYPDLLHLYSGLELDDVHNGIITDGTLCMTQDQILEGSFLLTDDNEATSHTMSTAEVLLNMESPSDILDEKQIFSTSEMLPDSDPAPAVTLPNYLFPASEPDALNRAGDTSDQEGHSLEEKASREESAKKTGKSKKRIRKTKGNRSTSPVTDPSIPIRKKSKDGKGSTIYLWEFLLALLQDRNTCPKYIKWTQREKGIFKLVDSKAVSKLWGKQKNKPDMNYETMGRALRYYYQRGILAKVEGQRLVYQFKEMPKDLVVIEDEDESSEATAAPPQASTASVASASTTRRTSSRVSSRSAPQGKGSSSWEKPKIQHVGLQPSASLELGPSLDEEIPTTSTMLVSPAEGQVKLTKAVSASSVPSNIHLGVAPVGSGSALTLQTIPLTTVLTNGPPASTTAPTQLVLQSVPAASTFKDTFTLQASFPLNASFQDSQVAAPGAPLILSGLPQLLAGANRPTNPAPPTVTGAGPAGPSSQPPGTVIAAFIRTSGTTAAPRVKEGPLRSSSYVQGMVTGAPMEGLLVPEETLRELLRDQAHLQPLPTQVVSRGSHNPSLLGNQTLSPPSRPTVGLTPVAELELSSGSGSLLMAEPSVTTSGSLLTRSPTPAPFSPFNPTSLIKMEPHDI
# Chain of SPIB (Q01892 whole entry): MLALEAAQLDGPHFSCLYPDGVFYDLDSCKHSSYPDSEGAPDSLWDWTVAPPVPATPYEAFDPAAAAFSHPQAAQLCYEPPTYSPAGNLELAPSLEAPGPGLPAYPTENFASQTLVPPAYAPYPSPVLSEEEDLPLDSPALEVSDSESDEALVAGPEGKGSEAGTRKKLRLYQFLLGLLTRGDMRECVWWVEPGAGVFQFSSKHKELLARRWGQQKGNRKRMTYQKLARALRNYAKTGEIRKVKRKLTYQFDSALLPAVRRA
# Chain of ELF1 (P32519 whole entry): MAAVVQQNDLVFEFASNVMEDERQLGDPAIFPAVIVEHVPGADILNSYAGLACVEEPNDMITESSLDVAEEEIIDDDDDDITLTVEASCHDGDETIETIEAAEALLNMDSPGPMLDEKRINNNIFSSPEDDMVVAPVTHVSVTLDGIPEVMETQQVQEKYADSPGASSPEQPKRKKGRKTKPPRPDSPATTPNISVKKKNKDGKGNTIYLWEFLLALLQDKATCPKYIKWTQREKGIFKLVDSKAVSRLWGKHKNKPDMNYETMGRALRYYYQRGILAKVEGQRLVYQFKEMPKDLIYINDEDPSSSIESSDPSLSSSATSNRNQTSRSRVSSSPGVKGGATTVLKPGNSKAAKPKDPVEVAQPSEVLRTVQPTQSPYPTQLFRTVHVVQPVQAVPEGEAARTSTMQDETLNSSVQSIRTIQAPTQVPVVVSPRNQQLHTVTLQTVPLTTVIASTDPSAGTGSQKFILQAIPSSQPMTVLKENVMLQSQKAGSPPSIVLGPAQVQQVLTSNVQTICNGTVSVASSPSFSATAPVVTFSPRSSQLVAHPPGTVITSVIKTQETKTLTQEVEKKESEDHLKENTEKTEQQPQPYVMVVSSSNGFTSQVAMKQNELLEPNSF
# Chain of HSF1 (Q00613 whole entry): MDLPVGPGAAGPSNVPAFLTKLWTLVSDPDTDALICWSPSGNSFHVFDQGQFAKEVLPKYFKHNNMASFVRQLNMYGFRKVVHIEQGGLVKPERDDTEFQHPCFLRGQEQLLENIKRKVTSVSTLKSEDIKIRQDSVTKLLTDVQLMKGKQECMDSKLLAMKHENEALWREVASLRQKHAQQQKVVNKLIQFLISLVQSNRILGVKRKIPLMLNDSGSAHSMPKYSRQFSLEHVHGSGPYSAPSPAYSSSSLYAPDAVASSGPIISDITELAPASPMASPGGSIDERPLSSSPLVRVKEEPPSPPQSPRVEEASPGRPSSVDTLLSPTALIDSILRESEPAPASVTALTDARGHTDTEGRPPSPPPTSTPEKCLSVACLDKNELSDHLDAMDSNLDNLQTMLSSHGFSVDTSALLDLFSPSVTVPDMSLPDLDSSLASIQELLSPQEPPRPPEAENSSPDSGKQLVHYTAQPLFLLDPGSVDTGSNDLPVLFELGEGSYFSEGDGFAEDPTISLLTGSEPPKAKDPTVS
# Chain of CRX (O43186 whole entry): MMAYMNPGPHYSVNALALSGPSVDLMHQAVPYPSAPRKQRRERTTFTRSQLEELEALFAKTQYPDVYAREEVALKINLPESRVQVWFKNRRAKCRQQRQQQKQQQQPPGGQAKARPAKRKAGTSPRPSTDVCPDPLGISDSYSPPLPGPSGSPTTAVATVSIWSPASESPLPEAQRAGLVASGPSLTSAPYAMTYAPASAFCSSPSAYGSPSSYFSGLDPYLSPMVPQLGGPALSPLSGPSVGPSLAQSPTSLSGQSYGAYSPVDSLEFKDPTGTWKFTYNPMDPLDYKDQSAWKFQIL
# Chain of ETV5 (P41161 whole entry): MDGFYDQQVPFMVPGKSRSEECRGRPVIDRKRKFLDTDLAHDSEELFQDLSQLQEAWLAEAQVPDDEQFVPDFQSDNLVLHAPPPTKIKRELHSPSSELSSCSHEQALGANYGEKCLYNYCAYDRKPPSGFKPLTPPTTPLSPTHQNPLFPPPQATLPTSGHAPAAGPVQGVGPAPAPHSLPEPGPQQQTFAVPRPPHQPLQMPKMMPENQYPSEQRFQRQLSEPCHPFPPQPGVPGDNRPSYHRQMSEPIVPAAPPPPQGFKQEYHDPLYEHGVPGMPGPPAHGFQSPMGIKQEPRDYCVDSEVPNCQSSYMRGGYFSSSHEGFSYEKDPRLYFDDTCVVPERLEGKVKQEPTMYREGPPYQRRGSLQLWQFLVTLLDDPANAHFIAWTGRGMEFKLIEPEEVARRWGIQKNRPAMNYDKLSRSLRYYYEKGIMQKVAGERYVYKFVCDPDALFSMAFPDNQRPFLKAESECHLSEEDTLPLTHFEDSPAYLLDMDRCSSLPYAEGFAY
# Chain of ETV1 (P50549 whole entry): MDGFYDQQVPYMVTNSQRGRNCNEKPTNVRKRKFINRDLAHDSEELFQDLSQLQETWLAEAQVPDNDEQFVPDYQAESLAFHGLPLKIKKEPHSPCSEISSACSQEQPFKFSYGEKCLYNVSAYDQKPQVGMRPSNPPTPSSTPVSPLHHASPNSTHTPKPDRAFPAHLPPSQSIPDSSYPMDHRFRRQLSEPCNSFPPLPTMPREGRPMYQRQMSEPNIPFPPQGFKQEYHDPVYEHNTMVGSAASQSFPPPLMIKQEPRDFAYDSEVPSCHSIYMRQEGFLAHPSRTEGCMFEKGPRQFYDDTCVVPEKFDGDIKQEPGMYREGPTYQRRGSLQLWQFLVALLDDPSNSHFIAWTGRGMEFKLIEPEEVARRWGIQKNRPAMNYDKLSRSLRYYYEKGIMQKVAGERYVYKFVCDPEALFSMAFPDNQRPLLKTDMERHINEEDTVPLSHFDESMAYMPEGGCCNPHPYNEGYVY
sequence,measurement,setting,value
TAACGA,binding signal,[1],"1.09 fold enrichment (6-mer frequency, TF over GST control)"
same,binding signal,[2],"1.04 fold enrichment (6-mer frequency, TF over GST control)"
same,binding signal,[3],"1.07 fold enrichment (6-mer frequency, TF over GST control)"
same,binding signal,[4],"1.08 fold enrichment (6-mer frequency, TF over GST control)"
same,binding signal,[5],"1.03 fold enrichment (6-mer frequency, TF over GST control)"
same,binding signal,[6],"1.06 fold enrichment (6-mer frequency, TF over GST control)"
same,binding signal,[7],"1.1 fold enrichment (6-mer frequency, TF over GST control)"
same,binding signal,[8],"1.03 fold enrichment (6-mer frequency, TF over GST control)"
same,binding signal,[9],"1.08 fold enrichment (6-mer frequency, TF over GST control)"
same,binding signal,[10],"1.06 fold enrichment (6-mer frequency, TF over GST control)"
same,binding signal,[11],"1.23 fold enrichment (6-mer frequency, TF over GST control)"
same,binding signal,[12],"1.1 fold enrichment (6-mer frequency, TF over GST control)"
same,binding signal,[13],"1.12 fold enrichment (6-mer frequency, TF over GST control)"
same,binding signal,[14],"1.09 fold enrichment (6-mer frequency, TF over GST control)"
same,binding signal,[15],"1.04 fold enrichment (6-mer frequency, TF over GST control)"
same,binding signal,[16],"1.02 fold enrichment (6-mer frequency, TF over GST control)"
same,binding signal,[17],"1.57 fold enrichment (6-mer frequency, TF over GST control)"
same,binding signal,[18],"1.08 fold enrichment (6-mer frequency, TF over GST control)"
